Source: paper PMC6792352, “Limited Chemical Structural Diversity Found to Modulate Thyroid Hormone Receptor in the Tox21 Chemical Library” (Environmental Health Perspectives, 2019)
Where a name gives a salt, the structure may show the parent alone.

Each molecule was assayed on thyroid hormone receptor (endogenous TRα and TRβ). Settings: read-out: Average AC50 (uM) GH3-TRE-Antag, antagonist mode, 1 nM T3, no GH3 cytotoxicity hit.
Design: species or system GH3-TRE-Luc (rat pituitary); GH3-TRE-Luc luciferase reporter, antagonist mode against 1 nM T3, loss of signal, qHTS
With `CCC(COC(=O)c1cc(OC)c(OC)c(OC)c1)(c1ccccc1)N(C)C` (stereo not drawn) [Trimebutine maleate] the AC50 was 16.3 µM. For `CCn1c2ccccc2c2cc(N)ccc21` [3-Amino-9-ethylcarbazole hydrochloride], the AC50 was 46.6 µM. In the case of `CC(C)OC(=S)S` [Proxan-sodium], the AC50 is reported as > 90 µM. `Clc1cc(C(Cl)(Cl)Cl)cnc1Cl` [2,3-Dichloro-5-(trichloromethyl)pyridine] was tested, and the AC50 was 40.5 µM. `N[C@H](C(=O)O)[C@H](O)c1ccc(O)c(O)c1` [Droxidopa] showed an AC50 of 29.5 µM. In the case of `Cc1cc(O)c2c(O)c3c(O)cccc3cc2c1` [Chrysarobin], the AC50 is reported as 28.1 µM. For `O=C(OCc1ccccc1)c1ccc(O)cc1` [Benzylparaben], the AC50 was > 50 µM. With `Oc1ccc2c(c1)OCO2` [Sesamol] the AC50 was > 90 µM. With `Nc1c2ccccc2nc2ccccc12` [9-Aminoacridine, monohydrochloride, monohydrate] the AC50 was 3.62 µM. Work on `CC/C=C\CC/C=C/C(OCC)OCC` [(2E,6Z)-1,1-diethoxynona-2,6-diene] yielded an AC50 of 61.1 µM. `Oc1ccc(-c2ccc(O)cc2)cc1` [4,4'-Biphenyldiol] gave an AC50 of 34.2 µM. Molecule `OCc1c2ccccc2cc2ccccc12` [9-Anthracenemethanol] has an AC50 of 64.3 µM. For `O=c1oc2ccccc2c(O)c1C1CCCc2ccccc21` (stereo not drawn) [Coumatetralyl], the AC50 was > 90 µM. `Cc1cc(OI)c(C(C)C)cc1-c1cc(C(C)C)c(OI)cc1C` [Thymol iodide] gave an AC50 of 37.3 µM. In the case of `Cc1cc(Nc2ccccc2C(=O)O)ccc1Cl` [2-[(4-Chloro-3-methylphenyl)amino]benzoic acid], the AC50 is reported as 16.1 µM.
